# From PubChem BioAssay
# TDP1 cell noCPT: qHTS for Inhibitors of human tyrosyl-DNA phosphodiesterase 1 (TDP1): qHTS in cells in absence of CPT | DT40 Tdp1-/- hTDP1 cells, no CPT, ATP luminescence, 48 h | Potency, µM (series often up to 46.2 µM), for the others: top-dose activity change, negative = growth inhibition, most hits filed as inhibitors | 420,000 tested, 15% active; note: potency is the fitted concentration of half-maximal effect; nearly all actives have a fitted effect of over 55% in size
#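 Growth kinetics read by CellTiter-Glo luminescence after ≥48 hr at 37 °C. Cells: DT40 Tdp1-/- stably carrying human TDP1, 400 per well, compound exposure in the absence of CPT (DMSO vehicle).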
# HT1080NT lethal: kills 2HG-producing HT-1080-NT fibrosarcoma cells; HT-1080-NT fibrosarcoma viability, CellTiter-Glo ATP luminescence, 48 h; Potency, µM (doses to about 46.1 µM), for the others: top-dose activity, negative = less viability, most hits filed as cytotoxic; 360,000 tested, 1.6% active; AID 686970;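 note: NT is the 2HG producing partner of a matched IDH1 knockdown line; potency is the fitted concentration of half-maximal effect; 0% = DMSO-treated cells and -100% = media-only wells without cells; nearly all actives have a fitted effect of over 55% in size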
#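 Compounds were tested in concentration-response format on HT-1080-NT cells for 48 hours at 37 degrees C. Cell viability came from CellTiter-Glo luminescence; curves were classified by r2, response magnitude and activity.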
# HT1080 IDH1KD tx: kills HT-1080 cells with IDH1 knockdown. Potency, µM (series often up to 46.1 µM), for inactives: top-dose activity, negative = toxicity, hits mostly cytotoxic. AID 686971. 360,000 tested, 2% active. HT-1080 IDH1 knockdown viability, ATP luminescence, 48 h;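 note: potency is the fitted concentration of half-maximal effect; 0% = DMSO wells and -100% = cell-free medium wells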
#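 After a 2 h attachment period, IDH1KD HT-1080 cells took pin-transferred compound for 48 h at 37 °C; ATP-based luminescence after 10 min room-temperature reagent incubation reported viability.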
# ELG1 DNA repair: blocks ELG1-dependent DNA repair in HEK293T cells; HEK293T ELG1-luciferase reporter, luminescence, 16 h; DNA damage induced by 5-fluorouridine; Potency, µM (series often up to 46.1 µM), for inactives: at the highest dose activity change, negative = inhibition, most hits filed as inhibitors; 330,000 tested, 2.3% active; note: potency is the fitted concentration of half-maximal effect; nearly all actives have a fitted effect of over 55% in size
#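 Reporter activity after DNA damage by 5-fluorouridine is monitored. Compound-treated cells incubate 16 hr at 37 °C, then ONE-Glo is added for 30 min before luminescence reading.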
# IL1B secr inh: inhibitors of inflammasome signaling (IL-1 beta secretion); THP-1 LPS/ATP IL-1B secretion, AlphaLISA, 16 h; hits give low values; activity change, % at 57.5 µM; 360,000 tested, 4.7% active; AID 743279; in the data active = activity change below about -50%; inconclusive = mostly about -30% to -49%
#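 THP-1 cells pretreated 1 hr with compounds (up to 57.5 uM final), then stimulated with LPS (250 ng/mL final) plus ATP (1.25 mM final); secreted IL-1B measured by AlphaLISA after 16 hr, decreased signal indicating inhibition.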
# DT40 TDP1 CPT: DT40-hTDP1 cell growth loss with CPT; chicken DT40 Tdp1-/-;hTDP1 cells + 20 nM CPT, ATP luminescence, 48 h; Potency, µM (doses to about 46.2 µM), for the others: top-dose activity change, negative = growth inhibition, hits mostly inhibitors; 420,000 tested, 12% active; note: potency is the fitted concentration of half-maximal effect; nearly all actives have a fitted effect of over 55% in size
#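 Cell growth measured by CellTiter-Glo luminescence after a minimum 48 h, 37 C compound exposure with 20 nM CPT in Tdp1-knockout DT40 cells stably expressing hTDP1, seeded 400/well; qHTS titration format.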
# * hit, by the source's call; i = inactive; ? = inconclusive; / = no result given; [ ] = another dose, or the depositor's remark. A selection: hits, their analogues and other compounds. The true share with any hit is near 19%. Unless noted, calls come from the whole dose curve; as a rule, active = well fitted curve in the direction sought with a large enough effect; inconclusive = small, poorly fitted or top-dose-only effect, or another doubt; inactive = no such curve, though single readings can be large; an effect the other way counts as inactive or inconclusive. Unless noted, % is set by controls: 0 for no effect and ±100 for the full control effect.
SMILES,TDP1 cell noCPT,HT1080NT lethal,HT1080 IDH1KD tx,ELG1 DNA repair,IL1B secr inh,DT40 TDP1 CPT
COc1ccc(CCNC(=O)c2ccc(CS(=O)(=O)c3ccc(Cl)cc3)o2)cc1OC,16.4µM*,-7.2%,-28.6%,?,?,23.1µM*
CC1CCc2sc(C(=O)OCC(=O)NCc3ccccc3)cc2C1 (stereo not drawn),18.4µM*,?,?,-2.2%,7.9,20.6µM*
Nc1c(C(=O)CSc2nccn2-c2cccc(F)c2)c(=O)[nH]c(=O)n1C1CC1,-9.3%,-2.1%,2.7%,1.8%,27.1,-1.3%
Cc1ccc(Cl)cc1NC(=O)CN1C(=O)C(C)(C)c2cc(S(=O)(=O)N3CCCCC3)ccc21,23.1µM*,/,/,/,/,?
O=C(CCCCCn1nnc2ccccc2c1=O)Nc1ccccc1Cl,-16.1%,0.6%,-0.3%,?,42.1,12.0%
CC(C)c1ccc(OC(=O)c2cccc(S(=O)(=O)N3CCN(C)CC3)c2)cc1,18.4µM*,-17.7%,-16.7%,0.3%,i,?
Cc1cc(C)c2cc(CN(Cc3ccc4c(c3)OCO4)Cc3nnnn3Cc3ccco3)c(=O)[nH]c2c1,?,-18.9%,-17.7%,?,-61.8*,?
CS(=O)(=O)c1ccc(Sc2nc3ccccc3s2)c([N+](=O)[O-])c1,13µM*,-9.8%,20.6µM*,?,-120.9*,10.3µM*
COC(=O)c1ccccc1NC(=O)Cn1c(=O)n(-c2ccc(C)cc2)c(=O)c2ccccc21,0.92µM*,/,/,/,/,0.82µM*
CCCC1=Nc2cc(C(=O)NCCOC)ccc2Sc2ccccc21,0.581µM*,/,/,/,/,?
O=C(C=Cc1ccco1)c1ccc([N+](=O)[O-])cc1,-21.7%,6.3%,15.3%,/,-25.0,-3.7%
O=C(Nc1ccc2nc(-c3cccnc3)[nH]c2c1)c1ccco1,-28.0%,9.8%,9.4%,10.9%,-16.8,?
Cc1ccc2nc(-c3ccco3)c(Cc3ccccc3)n2c1,?,?,23.1µM*,/,1.5,?
COc1cc(OC)cc(C(=O)N/N=C/c2ccc(OC)c(COc3ccc(F)cc3)c2)c1,2.91µM*,?,5.17µM*,-14.2%,32.4,2.31µM*
COc1ccc(CN2CCc3nc(SCC(=O)Nc4cc(C)cc(C)c4)[nH]c(=O)c3C2)cc1,-19.4%,/,/,/,/,-24.4%
CC(C)C(=O)OCc1cc(=O)n2nc(C3CCCCC3)sc2n1,-19.6%,/,/,/,/,6.5%
O=C(C1CCCN(S(=O)(=O)c2cccc3nsnc23)C1)N1CC=C(c2ccccc2)CC1 (stereo not drawn),10.3µM*,-12.0%,?,?,-54.8*,13µM*
Cc1ccc(N2CCn3c2nc2c3c(=O)n(CCCc3ccccc3)c(=O)n2C)cc1,-24.6%,/,/,/,/,2.4%
Cc1ccc(-c2nc(S(=O)(=O)c3ccc(Cl)cc3)c(N3CCCCC3)o2)cc1,?,/,/,/,/,-11.2%
C/C(CC(C)C)=N/Nc1ccc([N+](=O)[O-])cc1[N+](=O)[O-],?,-15.4%,-3.3%,-8.0%,-3.4,?
COc1cccc(CNC(=O)c2nnn(CC(=O)Nc3ccc(Br)cc3)c2N)c1,5.17µM*,-19.9%,?,?,5.3,10.3µM*
COc1ccc(Cl)cc1NC(=O)c1[nH]c(C)c(C(C)=O)c1C,-12.1%,-1.4%,-2.4%,20.4%,39.7,-5.2%
CCCn1cc(S(=O)(=O)c2ccc(C)c(C)c2)c(=O)c2cc(F)c(N3CCC(C)CC3)cc21,-23.4%,/,/,/,/,5.1%
OC(c1ccc(F)cc1)c1nc(-c2cc3ccccc3o2)cs1 (stereo not drawn),?,?,?,/,48.7,?
O=C(CNC(=O)c1ccc2c(=O)n3c(nc2c1)CCC3)Nc1ccc(F)c(F)c1,-7.9%,-5.5%,2.0%,-2.3%,0.5,-10.6%
SMILES,TDP1 cell noCPT,HT1080NT lethal,HT1080 IDH1KD tx,ELG1 DNA repair,IL1B secr inh,DT40 TDP1 CPT
Cc1ccc(SC[C@H](C)CN2CC[C@H](C(C)(C)C)CCC2=O)cc1,16.4µM*,-2.0%,-14.3%,-3.2%,20.6,?
CCCCOc1cccc(C(=O)Nc2ccc(NC(=O)c3cccs3)cc2)c1,?,20.6µM*,14.6µM*,-6.3%,27.9,14.6µM*
CC(C)Oc1ccc(C(=O)Nc2c3c(nn2-c2ccccc2)CS(=O)(=O)C3)cc1,-29.8%,8.1%,11.1%,-8.1%,-15.6,?
O=[N+]([O-])c1ccc(Oc2c(F)c(F)nc(N3CCCC3)c2F)cc1,?,6.0%,8.7%,/,-1.2,?
Cn1c(=O)c2c(c3ccccc31)OC(=O)CC2c1ccc(C(F)(F)F)cc1 (stereo not drawn),-9.3%,/,/,/,/,26.2%
O=S(=O)(Nc1nc2ccccc2nc1-[n+]1cccc(N=C([O-])c2ccc(Cl)cc2)c1)c1ccccc1,?,1.0%,2.4%,-20.9%,-72.9*,?
CC1=C(C(=O)N(C(C)C)C(C)C)CC(CC(=O)NCc2ccco2)C(=O)N1Cc1ccccc1 (stereo not drawn),?,7.7%,8.8%,/,-8.9,?
CCOCc1c(C(=O)N2CCN(CC(=O)Nc3ccc(F)cc3)CC2)oc2ccccc12,-26.2%,10.6%,2.8%,-15.2%,-10.0,-22.5%
CN(C)CCN(Cc1ccccc1)S(=O)(=O)c1ccc2[nH]c(=O)ccc2c1,0.9%,/,/,/,/,-7.0%
Cc1ccc(S(=O)(=O)c2ccc(Cl)cc2)cc1S(N)(=O)=O,0.0%,-17.3%,-1.3%,-5.0%,0.0,-3.2%
CCOc1ccccc1NC(=O)CN(c1ccc(C)cc1)S(=O)(=O)c1c(C)noc1C,?,-14.7%,-13.3%,?,-8.3,?
Clc1cccc(CN2CCSCC2)c1,3.1%,8.4%,1.8%,2.7%,5.4,-15.9%
Clc1ccc(-c2cc3ccccc3nc2N2CCCC2)cc1,18.4µM*,-6.9%,-3.6%,3.1%,53.7,?
Cc1cccc(NC(=O)CNC(=O)CSc2nc(N)cc(N)n2)c1C,-17.1%,16.1%,7.1%,12.1%,23.3,-7.9%
CO/N=C/c1ccc(N2CCN(C(=O)c3ccc(Cl)cc3Cl)CC2)c([N+](=O)[O-])c1,5.8µM*,?,?,-24.7%,-61.8*,10.3µM*
Cc1ccc(-c2ccc(=O)n(CCC(=O)N3CCN(c4cccc(C)c4)C(C)C3)n2)cc1 (stereo not drawn),?,1.8%,-13.5%,?,?,?
CC(C)Oc1cccc(C(=O)C2CCCN(Cc3cccn3-c3cccnc3)C2)c1 (stereo not drawn),13µM*,-13.6%,-13.5%,?,?,?
